Assay outcomes: PubChem, National Center for Advancing Translational Sciences (NCATS)
Hits are enriched below; roughly 6.5% of the tested compounds scored in any of these assays.
LASV entry inh = inhibitors of Lassa virus binding or cell entry | Lassa virus pseudotype entry inhibition, cell reporter | Potency, µM (series often up to 37.9 µM), most hits filed as inhibitors | 1.2% of 300,000 active | AID 540256; calls by dose curve; tested in HEK293 cells; further: nearly all actives have a fitted effect of over 50% in size
VACV mCherry inh = vaccinia inhibition (mCherry reporter) | Potency, µM (top dose mostly 36.5 µM), usual class: inhibitors | 0.63% of 310,000 active | Vaccinia virus mCherry reporter infection, fluorescence; calls by dose curve; tested in A549 cells; further: nearly all actives have a fitted effect of over 35% in size
VACV Venus inh = vaccinia inhibition (Venus reporter) | Vaccinia virus Venus reporter expression, fluorescence | Potency, µM (titrated, usually from 36.5 µM), usual class: inhibitors | 0.46% of 330,000 active; calls by dose curve; tested in A549 cells; further: nearly all actives have a fitted effect of over 30% in size
MARV entry inh = blocks Marburg virus binding to or entry into cells | Marburg virus pseudotyped entry inhibition, cell reporter | Potency, µM (highest dose often 37.8 µM), most hits filed as inhibitors | 1.8% of 300,000 active | AID 540276; calls by dose curve; tested in HEK293 cells
HCMV antiviral = human cytomegalovirus inhibition; activity change, negative = inhibition, % at 57.5 µM; 4.5% of 410,000 active; AID 1259415; HFF cells, HCMV-luciferase reporter, 72 h; stronger effect = lower value; in the data active means activity change below about -60%; inconclusive means no clear call, values can overlap the other calls; inactive means above about -39%
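Inhibition of viral replication was scored as loss of reporter luminescence in HFFs infected with HCMV-luciferase (MOI 1 PFU/cell) for 72 h; compounds tested at 2 doses, normalized to buffer and Salinomycin controls.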
FMDV inh = foot and mouth disease virus antiviral activity | FMDV antiviral cell-based qHTS | Potency, µM (highest dose often 57.9 µM), usual class: inhibitors | 1.2% of 410,000 active | AID 1159524; calls by dose curve; tested in HEK293T cells; further: read-out not given here; nearly all actives have a fitted effect of over 45% in size
A number is an active result; 0 = inactive; ? = inconclusive; - = no result given; [ ] = dose if it differs, or a comment.

SMILES	LASV entry inh	VACV mCherry inh	VACV Venus inh	MARV entry inh	HCMV antiviral	FMDV inh
COc1cccc(Nc2sc(C(=O)c3ccc(F)cc3)c(N)c2C(=O)NCc2ccc(C)cc2)c1	?	0[7.34 µM]	0[7.34 µM]	-	-62	14µM
COCCn1c(C)cc(C(=O)Cn2nc(C(=O)O)c3ccccc3c2=O)c1C	0	-	-	?	0	0
COc1ccc(Br)cc1CNC(=O)CSc1cc(=O)n(C)c2ccccc12	0	0	0	?	0	0
COc1cccc(CNC(=O)c2c(OC)cc(=O)n3c2CCN(C(=O)c2ccc(C)s2)CC3)c1	-	0	0	-	-	0
CN(Cc1ccccc1)C(=O)c1ccc(CSc2nc3cccnc3n2Cc2ccccc2)cc1	?	?	?	-	-71	?
Cc1cc(C)c(-n2c(SCCS(=O)(=O)c3ccc(F)cc3)n[nH]c2=O)c(C)c1	?	2µM	2.8µM	?	0	0
O=C(Nc1ccccc1)c1nn(-c2ccccc2)c(=O)cc1C(F)(F)F	0	-	0	0	0	0
Cc1cc(NC(=O)CCC(=O)N(c2ccccc2)C(C(=O)NC2CCCCC2)c2cccs2)no1 (stereo not given)	0	-	0	?	-65	0
C=CC(=O)N1C/C(=C/c2ccccc2)C(=O)/C(=C\c2ccccc2)C1	?	?	8.91µM	2.82µM	-97.1	7.94µM
CC(C)C[C@H]1CN([C@@H](CC(C)C)CN2CCC[C@@H]2CN2C(=S)NC[C@@H]2Cc2ccc(O)cc2)C(=S)N1CC1CCCCC1	-	0	0	-	0	0
CCCCCCCCCCn1ccc(=N)cc1	1.8µM	?	?	?	-100	16µM
c1cncc(-c2nn3c(Cn4nnc5ccccc54)nnc3s2)c1	0	-	-	3.26µM	0	0
NC(=S)N/N=C/c1ccc(-c2cc(Cl)ccc2Cl)o1	?	3.2µM	3.2µM	?	0	0
COc1cc(/C=N/NC(=Nc2ccc(C)cc2)c2nc3ccccc3s2)ccc1O	13µM	-	-	?	-68	18µM
c1ccc(N2CCCCC2)c(Nc2nc3ccccc3n3cnnc23)c1	?	?	0	?	?	0
N#CC(=C1C=CC(=NO)C(Cl)=C1)c1ccc(Cl)cc1	?	0	0	0	-74.0	0
COC(=O)N[C@H](C(C(=O)OC)=C(C)NCc1ccccc1)c1ccc(Cl)cc1	-	-	-	0	-	-
CC(=O)N1CCSc2ccc(S(=O)(=O)NCCc3cccc(C)c3)cc21	0	0	0	?	?	0
CCCCc1nc2c(c3c1C[C@H](C)OC3)CN(C(=O)NCc1ccco1)CC2	0	-	-	?	-	-
CCC1CCCCN1CCCNC(=O)c1ccc2c(c1)N(Cc1ccccc1)C(=O)c1ccccc1S2(=O)=O (stereo not given)	0	0	0	?	?	0
Cc1cc(C)n(CCc2nc(-c3ccco3)cs2)n1	0	-	-	0	-105	0
Cc1cc(Cl)ccc1NC(=S)NCc1ccc(Cl)cc1	0	?	?	0	0	0
COc1ccc(OC)c(N2CC(O)=C(c3nc4ccccc4s3)C2=N)c1	?	0	0	?	0	0
Cc1ccc(OCC(=O)N2CCC(Cc3ccccc3)CC2)c([N+](=O)[O-])n1	-	-	-	-	-74	0
CCC(=O)NC(c1ccc(OC)cc1)c1c(O)ccc2ccccc12 (stereo not given)	-	0	0	-	0	0
SMILES	LASV entry inh	VACV mCherry inh	VACV Venus inh	MARV entry inh	HCMV antiviral	FMDV inh
Cc1nc2ccccc2c(=O)n1-c1ccc(NC(=O)c2ccccc2[N+](=O)[O-])cc1	0	0	0	-	0	0
CCOC(=O)c1ccc(N2C(=O)c3n[nH]c(-c4cccs4)c3C2c2cccc(OC)c2)cc1 (stereo not given)	?	0	0	10µM	-107.3	?
O=C(O)CCCCN1C(=O)C=CC1=O	-	-	-	-	0	-
O=S(=O)(NC1CCN(S(=O)(=O)c2c(F)cccc2F)C1)c1ccc2c(c1)OCCO2 (stereo not given)	-	-	-	-	-78	0
CCOC(=O)c1ccc(N2C(=O)c3n[nH]c(-c4ccco4)c3C2c2ccc(O)c(OCC)c2)cc1 (stereo not given)	?	0	0	7.9µM	-105	?
COc1ccc(C(O)c2ncc(-c3ccccc3Cl)[nH]2)cc1F (stereo not given)	-	0	0	-	-102	0
COC(=O)c1ccc2nc(-c3cccc(Cl)c3)c(Cc3ccccc3C(F)(F)F)n2c1	-	-	-	-	0	-
Clc1ccc2[nH]c3c(N4CCC5(CC4)OCCO5)ncnc3c2c1	10µM	8.9µM	8.9µM	10µM	-	?
NC(=O)/C=C\C(=O)Nc1cccc(C(F)(F)F)c1	?	?	0	9.2µM	0	-
COc1ccc(OC)c(/C=N/NC(=O)c2cc3c(OC)cc(OC)cc3[nH]2)c1	?	?	?	?	0	?
Cc1nc(S(=O)(=O)N2CCOCC2)c(C#N)c(C)c1Cl	0	0	0	0	-104.6	0
CCCc1cc(=O)n2[nH]c(NC(=O)c3ccccc3Cl)nc2n1	0	0	0	0	0	0
Cc1cccc(CSc2nnc(CCCCCN)o2)c1	?	0	0	?	-76	0
COc1ccccc1NC(=O)CC(c1ccc(OC(C)C)cc1)c1ccccc1OC (stereo not given)	0	0	0	?	?	0
Cc1nc(-c2ccc(NC(=O)/C=C\C(=O)O)cc2)cs1	0	0	0	0	-81	0
